# Pf growth 96h: inhibits malaria parasite growth, 96 h; P. falciparum luciferase reporter growth, 96 h; Potency, µM (highest dose often 28.7 µM), for inactives: at the top dose activity change, negative = inhibition, most hits filed as inhibitors; 320,000 compounds, 6.9% hits; AID 504834; note: potency is the fitted concentration of half-maximal effect; % is set by controls: 0 for no effect and ±100 for the full control effect
#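 Luminescence readout: decreased luciferase signal marks inhibited growth of reporter-expressing P. falciparum in infected red cells (2% hematocrit, 0.05% parasitemia final), exposed to compound two generations (96 h, 37 C, 5% CO2).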
# Giardia FBPA inh: Giardia lamblia aldolase inhibition | purified Giardia FBPA | AID 2451 | A8B2U2 | 290,000 compounds, 0.71% hits | Potency, µM (top dose mostly 59.6 µM), for inactives: at the highest dose activity, negative = inhibition, actives largely listed as inhibitors; note: potency is the fitted concentration of half-maximal effect; % is set by controls: 0 for no effect and ±100 for the full control effect; nearly all actives have a fitted effect of over 55% in size
# Target sequence (A8B2U2 whole entry, looked up): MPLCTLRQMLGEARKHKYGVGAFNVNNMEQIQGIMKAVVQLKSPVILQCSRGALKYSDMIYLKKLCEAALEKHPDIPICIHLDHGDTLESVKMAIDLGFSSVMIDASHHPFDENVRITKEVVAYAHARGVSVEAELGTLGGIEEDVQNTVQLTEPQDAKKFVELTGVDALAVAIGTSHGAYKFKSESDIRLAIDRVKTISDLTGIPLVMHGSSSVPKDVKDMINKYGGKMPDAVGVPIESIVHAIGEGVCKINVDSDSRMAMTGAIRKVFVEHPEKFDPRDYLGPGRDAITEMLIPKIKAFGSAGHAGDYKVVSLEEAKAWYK
#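 40 nM FBPA preincubated 10 min at RT with compound (up to 57.5 uM final), then substrate plus GAPDH/TPI/NAD/arsenate coupling and diaphorase/resazurin added. Fluorescence read after 20 min at RT, 525/598 nm.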
# Shiga inhibitor: blocks Shiga toxin action in Vero cells | Vero cells, Shiga toxin protein synthesis inhibition reporter | inhibition, % at 38.7 µM | 290,000 compounds, 9.2% hits | AID 2315; in the data active = inhibition mostly above about 28%, no sharp cut-off; inactive = mostly below about 43%; note: 0% is about no effect
# Pf growth 48h: inhibits P. falciparum growth in the first generation, 48 h. P. falciparum luciferase growth in erythrocytes, 48 h. Potency, µM (highest dose often 28.7 µM), without a hit: top-dose activity change, negative = inhibition, usual class: inhibitors. 310,000 compounds, 5.9% hits. AID 504832; note: potency is the fitted concentration of half-maximal effect; % is set by controls: 0 for no effect and ±100 for the full control effect
#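 Parasite viability was followed by luminescence of a genomically integrated firefly luciferase. Cultures held 0.1% parasitemia at 2% hematocrit (final), incubated under 5% CO2 at 37 C.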
# NS1 function inh: blocks influenza NS1 protein function; 270,000 compounds, 0.4% hits; AID 2326; Potency, µM (doses to about 46.1 µM), inactives show top-dose activity, positive = more growth; calls by dose curve; note: potency is the fitted concentration of half-maximal effect; actives are rising curves; nearly all actives have a fitted effect of over 50% in size
#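 Recovery from NS1-induced slow growth read by OD600 in budding yeast switched to galactose assay medium (pH 6.0, -URA) at 1:100 dilution. Compound 23 nl per well; the matching strain lacking NS1 serves as control.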
# CHX counter: affects cycloheximide protein synthesis inhibition readout, counter-screen | max response, % | 300,000 compounds, 12% hits | AID 2314 | cell reporter, cycloheximide protein synthesis inhibition counterscreen; in the data active = max response mostly above about 13%, no sharp cut-off; inactive = mostly below about 14%; note: read at 38.3 µM for the half of the compounds with a filed dose; 0% is about no effect
# Starred values were filed as active, the others as inactive; i = inactive; ? = inconclusive; / = no result shown; [ ] = remark or other dose. Hits are enriched below; roughly 21% of the tested compounds scored in any of these assays. Unless noted, calls come from the whole dose curve; as a rule, active = well fitted curve in the direction sought with a large enough effect; inconclusive = small, poorly fitted or top-dose-only effect, or another doubt; inactive = no such curve, though single readings can be large; an effect the other way counts as inactive or inconclusive.
SMILES,Pf growth 96h,Giardia FBPA inh,Shiga inhibitor,Pf growth 48h,NS1 function inh,CHX counter
NC(=S)NNC(=O)c1ccccc1Cl,43%,-21%,-8,7%,1%,2
CCC(C(=O)OCC(=O)N1CCN(S(=O)(=O)c2ccc(C)cc2C)CC1)c1ccccc1 (stereo not given),9.3µM*,/,/,13µM*,/,/
Cc1ccc(-c2nc3ccccc3[nH]2)cn1,34%,?,32*,127%,-23%,22*
C#CC(C)OC(=O)c1nnc2c3ccccc3n(COC)c2n1 (stereo not given),/,-3%[12.9 µM],/,/,/,/
COc1c2c(cc3c1C(CC(=O)c1c(O)c(OC)c4occc4c1OC)[N+](C)(C)CC3)OCO2 (stereo not given),/,-14%,/,/,/,/
Cc1onc(-c2c(F)cccc2Cl)c1C(=O)N1CCOC12CCCCC2,-31%,4%,-24,105%,-6%,10
CCOC(=O)c1ccccc1NC(=O)c1cccs1,?,3%,-17,7%,-17%,-8
CC1=CC(C)(C)Nc2ccc(OC(=O)CN3C(=O)CCC3=O)cc21,/,?,27,10µM*,0%,12
CC(=O)c1ccc(N2CCN(C(=O)C3CCCN(c4ncnc5c4nc4n5CCCCC4)C3)CC2)cc1 (stereo not given),?,23%,-2,13µM*,-26%,-2
CCOC(=O)COc1nc(OC)nc(N2CCOCC2)n1,2.6µM*,3%,1,-8%,4%,-1
NS(=O)(=O)c1ccc(NC(=O)CN2CCc3ccccc3C2)cc1,5%,-6%,4,10%,-13%,-4
Cc1ccc(NC2Sc3ccccc3NC2=O)cc1 (stereo not given),486%,-22%,41*,211%,/,22*
COc1ccc(S(=O)(=O)N(C)CC(=O)NCCN2CCOCC2)cc1C,64%,2%,-11,13%,-3%,-6
N#Cc1c2c(c(N3CCN(c4ccccn4)CC3)n3c1nc1ccccc13)CCC2,0.13µM*,1%,-9,/,7%,-10
C/C(=N\Nc1ccc(F)cc1F)c1ccc(F)cc1,21%,0%,-14,10%,2%,-2
CCOC(=O)c1nc(-c2ccc(OC)c(OC)c2)cnc1C#N,-2%,6%,11,26%,-3%,4
O=C(O)c1cc2c(s1)CCCC2,70%,24%,-2,34%,-48%,-3
CC(=O)Cc1nsc(NC(=O)c2ccc(COc3ccccc3C)o2)n1,-28%,6%,-6,16%,0%,-4
c1csc(-c2ccc3ccccc3n2)c1,-2%[5.75 µM],-2%,90,117%,-13%,33*
O=C(Nc1ccc2c(c1)OCO2)C1CCCN(S(=O)(=O)c2cccs2)C1 (stereo not given),?,-2%,0,42%,2%,2
O=C(COC(=O)/C=C/c1ccc(C(F)(F)F)cc1)NCC1CCCCC1,40%,/,/,45%,/,/
Cc1ccc(C)c(CN2C(=O)C3CCCN3c3ccc(C#N)cc32)c1 (stereo not given),9.3µM*,3%,-19,?,24%,-1
CC(=O)c1c(C)[nH]c(C(=O)Nc2ccc(Cl)cc2F)c1C,20%,-6%,116*,63%,1%,32*
C=CCCN(C1CCCC1)S(=O)(=O)c1ccccc1Br,15µM*,6%,1,?,-11%,5
CCOc1cc(/C=N/Nc2nc(-c3cccs3)c(NC(C)=O)s2)ccc1O,?,-26%,27,?,10%,20*
SMILES,Pf growth 96h,Giardia FBPA inh,Shiga inhibitor,Pf growth 48h,NS1 function inh,CHX counter
CCN(CC)CCNc1ccnc2cc(Cl)ccc12,1%,6%,-6,0.074µM*,-1%,3
CCCCn1c(-c2cccc(Br)c2)nc2cc3[nH]c(=O)c(C(C)C)nc3cc21,6.6µM*,-11%,3,?,27%,2
CN(C)CCCN(Cc1cc2cc3c(cc2[nH]c1=O)OCO3)C(=S)Nc1cccc(Cl)c1,?,-3%,-10,?,1%,9
Cc1ccc(-c2noc(COC(=O)c3ccco3)n2)cc1,49%,/,/,64%,/,/
COc1ccccc1N1CCN(Cc2cccc(OC)c2OC)CC1,/,-25%,-7,-6%,6%,-1
C=CCn1c(NCc2cc(Cl)ccc2O)nc2ccccc21,?,-2%,-6,?,-29%,1
Cc1ccc(S(=O)(=O)Nc2ccc(-c3nc4ccc(C)cc4s3)cc2)cc1,48%,1%,2,50%,19%,-3
O=C(CSc1nnnn1-c1cccc2ccccc12)Nc1ccc(C(=O)O)cc1,243%,-9%,4,29%,5%,1
CC1CCN(CCNC(=O)C2CCCN(c3ncnc4c3nc3n4CCCCC3)C2)CC1 (stereo not given),2.9µM*,/,-6,-8%,-16%,2
O=C(C1CC(=O)N(c2ccccc2)C1)N1CCCCCC1 (stereo not given),?,2%,-1,31%,3%,2
COc1ccc2cc(CN(CC3CCCO3)S(=O)(=O)c3ccc(C(C)=O)cc3)c(=O)[nH]c2c1 (stereo not given),?,1%,64*,/,6%,19*
Cc1cc(-n2nc(C)cc2C)n2nc(C)c(-c3ccc(Cl)cc3)c2n1,/,5%,-14,5%,4%,-3
O=C(CSc1ccc(-c2ccccc2)nn1)N1CCOCC1,-20%,3%,19,29%,3%,24*
CCn1cc(Br)c(C(=O)Nc2ccc(C(=O)OC(C)C)cc2)n1,/,-12%,55,?,-11%,36
COc1ccc(OCCCC(=O)Nc2ccc3c(c2)OCO3)cc1,?,-7%,17,3%,-13%,1
O=C(CNC(=O)c1ccccc1Cl)OC1CCOC1=O (stereo not given),42%,6%,15,3%[5.75 µM],/,7
CCOC(=O)c1nn(-c2ccc([N+](=O)[O-])cc2)cc1O,29%,-2%,46*,30%,0%,31*
O=C(Nc1ccccn1)c1cc(-c2cccc(Cl)c2)nc2ccccc12,43%,-1%,17,3.3µM*,12%,-2
Cc1ccc(OCCC(=O)OCC(=O)N2CCN(S(=O)(=O)c3ccc(C)cc3C)CC2)cc1,1%,/,/,10%,/,/
COc1ccc(NC(=S)N2CCC(c3ccc(C)cc3)C2)cc1 (stereo not given),18%,7%,41,32%,-1%,14*
COc1ccc(/C=C/C(=O)NCC2COc3ccccc3O2)c(OC)c1 (stereo not given),?,?,46*,-5%,14%,20*
O=C(O)C1CCCCN1C(=O)c1ccc(S(=O)(=O)N2CCCC2)cc1 (stereo not given),10%,/,/,-22%,/,/
